High-throughput results: PubChem, National Center for Advancing Translational Sciences (NCATS)
Cruzain noTriton: cruzain (T. cruzi) inhibition without detergent; P25779; purified cruzain, Z-FR-AMC fluorescence, no detergent; Potency, µM, actives largely listed as inhibitors; hit rate 2.3% among 200,000; active = well fitted curve in the direction sought with a large enough effect; inconclusive = small, poorly fitted or top-dose-only effect, or another doubt; inactive = no such curve, though single readings can be large; an effect the other way counts as inactive or inconclusive; note: nearly all actives have a fitted effect of over 40% in size
Target sequence (P25779 123-467 limits assumed): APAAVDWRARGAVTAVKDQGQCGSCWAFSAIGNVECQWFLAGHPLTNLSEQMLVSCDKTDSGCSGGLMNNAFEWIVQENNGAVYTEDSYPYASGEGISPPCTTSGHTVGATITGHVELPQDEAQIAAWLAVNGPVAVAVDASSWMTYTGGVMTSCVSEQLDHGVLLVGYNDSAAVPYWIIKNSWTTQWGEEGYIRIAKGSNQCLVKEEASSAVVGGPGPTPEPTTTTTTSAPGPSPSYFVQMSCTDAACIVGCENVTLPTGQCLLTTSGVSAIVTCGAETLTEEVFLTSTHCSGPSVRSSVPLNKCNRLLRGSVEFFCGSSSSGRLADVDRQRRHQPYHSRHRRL
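Purified cruzain at 1.5 nM, pre-incubated 15 min with compound at room temperature in 100 mM sodium acetate pH 5.5, 5 mM DTT, 0.00005% Triton X-100. Reaction started with 2 uM Z-FR-AMC; AMC fluorescence increase over 60 s gives rate.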
NS1 function inh: blocks influenza NS1 protein function; Potency, µM (series often up to 46.1 µM); AID 2326; hit rate 0.4% among 270,000; note: actives are rising curves; nearly all actives have a fitted effect of over 50% in size
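Compounds were scored for reversing the slow growth caused by influenza A NS1 in S. cerevisiae, measured by optical density at 600 nm. Assay medium contained 2% galactose at pH 6.0; NS1-free yeast of the same strain were the positive control.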
Cruzain Triton: inhibitors of Trypanosoma cruzi cruzain with detergent | purified cruzain, Z-FR-AMC fluorescence, 0.01% Triton | Potency, µM, actives largely listed as inhibitors | hit rate 0.43% among 200,000 | AID 1478; active = well fitted curve in the direction sought with a large enough effect; inconclusive = small, poorly fitted or top-dose-only effect, or another doubt; inactive = no such curve, though single readings can be large; an effect the other way counts as inactive or inconclusive; note: nearly all actives have a fitted effect of over 40% in size
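Purified cruzain (1.5 nM final) was preincubated with compounds for 15 min at room temperature in 100 mM sodium acetate pH 5.5, 5 mM DTT, 0.01% Triton X-100. Reaction started with 2 uM Z-FR-AMC; AMC fluorescence change over 60 s gave activity.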
Flu NS1 inh: influenza NS1 function inhibition validation. 1,400 tested, under 10 active. activity change, negative = inhibition, % at 32.9 µM. shares compounds with NS1 function inh. AID 492980. influenza NS1 function cell assay, 15-point titration
Flu PR8 replic: influenza NS1 inhibitors: inhibition of influenza A/PR/8/34 replication. virus titer (log TCID50), log10 TCID50 at 5 µM. hit rate 30% among 95. shares compounds with NS1 function inh. MDCK infected influenza A/PR/8/34, virus titer TCID50; stronger effect = lower value. AID 504647; call rule not given here
Hits are given with their value; – = inactive; ? = inconclusive; · = no result shown. The full list was thinned out, with hits kept by preference. Unless noted, calls come from the whole dose curve.

SMILES	Cruzain noTriton	NS1 function inh	Cruzain Triton	Flu NS1 inh	others
CN1CCN(CN2C(=O)C3C4C=CC(C3C2=O)C2C3C(=O)N(CN5CCN(C)CC5)C(=O)C3C42)CC1 (stereo not given)	–	–	–	·
O=C1CN(C(=O)COC(=O)c2ccc(N3CCCCCC3)c([N+](=O)[O-])c2)c2ccccc2N1	–	10µM	–	–
CCOc1ccc(NC(=O)c2oc3ccccc3c2NC(=O)c2cc(C)cc(C)c2)cc1	–	·	–	·
N#Cc1c[nH]n2c(NC3CCCC3)c(-c3cccc(Br)c3)nc12	?	·	–	·
CN(Cc1ccccc1)C(=O)COC(=O)c1ccccc1NS(=O)(=O)c1cccc(N)c1	–	22µM	–	–
Cc1cccc2sc(NNC(=O)c3ccc(S(=O)(=O)N4CCc5ccccc5C4)cc3)nc12	7.9µM	13µM	–	?
O=C(O)/C=C\C(=O)Nc1ccc2c(c1)C(=O)c1cc(F)ccc1-2	–	–	–	·
Cc1ccc(-c2nnc(NCc3nc4ccccc4[nH]3)c3ccccc23)cc1S(=O)(=O)N(C)C	–	5.6µM	–	–	Flu PR8 replic=7.5
CC(C)OC(=O)/C(=C\c1ccc2c(c1)c1ccccc1n2C)NC(=O)c1ccccc1	?	10µM	–	–
Cc1cc(NC(=O)c2cc(-c3ccccc3C)nc3ccccc23)no1	–	–	–	·
COc1cccc(CNc2sc3c(c2C(=O)Nc2ccc(OC)cc2OC)CCC3)c1	–	·	–	·
COc1ccc(-c2cc(C(=O)Nc3cc(OC)c(OC)c(OC)c3)no2)cc1	·	–	·	·
CN(CC(=O)NC1CCCCC1)S(=O)(=O)c1ccc(Cl)cc1	–	?	–	–
CCn1c(C(=O)NCc2ccccc2Br)cc2oc3ccccc3c21	?	·	–	·
CC(=O)[C@H]1CC[C@@H]2[C@]1(C)CC=C1[C@@]23C=C[C@]2(C[C@H](O)CC[C@@]12C)[C@H](C(=O)O)[C@@H]3C(=O)O	–	–	–	·
CCCn1c(C)cc(C(=O)CSc2nc3ccccc3c(=O)n2Cc2ccco2)c1C	–	8.9µM	–	–
CCN1CCN(c2nc3c(C)cccn3c(=O)c2/C=C(\C#N)S(=O)(=O)c2ccc(Cl)cc2)CC1	·	–	·	·
Cc1cc(O)cc(O)c1C(=O)OC1(C)C(=O)C=C2C=C(/C=C/CO)OC=C2C1=O (stereo not given)	–	·	–	·
CCOc1ccc(OCc2ccc(C(=O)O)o2)cc1	–	–	–	·
CCc1ccc(C2Sc3ccccc3NC3=C2C(=O)c2ccccc23)cc1 (stereo not given)	?	·	–	·
CC(C)c1ccc(NC(=O)COC(=O)[C@H](CCC(N)=O)NC(=O)c2ccc(F)cc2)cc1	–	–	?	·
COc1ccccc1C1N(c2ccc(Cl)cc2)C(=O)C2CCCN21 (stereo not given)	–	11µM	–	–
CCOC(=O)c1c(C)[nH]c(C)c1S(=O)(=O)N(C)CC(=O)Nc1ccc(OC)cc1	–	·	–	·
CCCc1ccc(OCC(=O)Nc2sc3c(c2C(=O)OCC)CCC(C(C)(C)C)C3)cc1 (stereo not given)	–	·	–	·
Cc1ccc(S(=O)(=O)N(Cc2ccccc2)c2ccccc2C(=O)Nc2ccccc2C(=O)NCc2ccco2)cc1	–	7.9µM	–	–
SMILES	Cruzain noTriton	NS1 function inh	Cruzain Triton	Flu NS1 inh	others
COc1ccc2nc(/N=C(\N)NC(=O)N3c4ccccc4Sc4ccccc43)nc(C)c2c1	?	?	–	·
CCN(CC)C(=O)c1ccc(COc2ccc(Cl)c(C)c2)o1	·	–	·	·
CCN(CC)c1nc2c3c(nc4c(c3c1C#N)CC(=O)N4c1ccc(Cl)cc1)NC(C)=N2	–	14µM	–	–
COc1ccccc1NS(=O)(=O)c1cccc(C(=O)N/N=C/c2c(C)nn(-c3ccccc3)c2N2CCCC2)c1	–	11µM	–	–
O=C(CSc1oc(-c2ccccc2)nc1S(=O)(=O)c1ccc(Cl)cc1)Nc1ccc(F)cc1	–	·	–	·
CCOC(=O)N1CCN(S(=O)(=O)c2ccc(C(=O)NNc3nc4c(C)cccc4s3)cc2)CC1	–	10µM	–	?
Cc1ccc(NC(=O)c2cc(NC(=O)C3CC=CCC3C(=O)O)ccc2N2CCOCC2)cc1 (stereo not given)	–	7.9µM	–	–
O=C(Nc1nc2c(s1)CCCC2)c1cc(-c2ccncc2)nc2ccccc12	?	–	–	·
CO[C@H]1[C@H](O)[C@H](O[C@@H]2[C@H](Oc3cccc4c(O)c5c(=O)oc6ccc(C)c7c(=O)oc(c34)c5c67)O[C@@H](C)[C@H](O)[C@H]2O)O[C@@H](C)[C@@H]1O	–	–	–	·
CCOc1ccc(CCNC(=O)Cc2nn[nH]n2)cc1OCC	–	?	–	–
COc1cccc(CN(C(=O)CN2C(=O)c3ccccc3S2(=O)=O)C(C(=O)NCC2CCCO2)c2ccco2)c1 (stereo not given)	·	?	·	–
N=Nc1c(O)n(CC(=O)Nc2ccccc2)c2ccccc12	·	2.5µM	·	–
CCOC(=O)N1CCN(S(=O)(=O)c2ccc(C(=O)NNc3nc4cc(C)cc(C)c4s3)cc2)CC1	–	?	–	·
